The values below come from the supplement of paper PMC9262897, “Low-cost anti-mycobacterial drug discovery using engineered E. coli” (Nature Communications, 2022).

Counter-ions that a name gives are not always drawn. ± gives the standard deviation of the averaged measurements.

The test system of this test is E. coli TESEC Mtb DapB. As to the kind of experiment: growth (OD600 after 10 h); higher = more growth (less inhibition). Conditions: arabinose induction (level): High; compound 0.1 mM; raw OD600 reference: median of DMSO wells […], cell-free background 0.041. The protocol: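 TESEC E. coli strains in which the native enzyme is deleted and replaced by arabinose-inducible Mtb Asd, DapB, CysH or TrpD, each grown in its selective medium. Strains were screened against the Prestwick library at 0.1 mM and 1% DMSO in 384-well format at low and high arabinose induction. Growth is read as OD600 after 10 h in triplicate.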
`CCCNC(C)(C)COC(=O)c1ccccc1` [Meprylcaine hydrochloride] gave a growth of 0.182 ± 0.022.

`CN1CCC(=C2c3ccccc3CCc3cccnc32)CC1` [Azatadine maleate] displayed a growth of 0.18 ± 0.014.

`CNC(=C[N+](=O)[O-])NCCSCc1csc(CN(C)C)n1` [Nizatidine] registered a growth of 0.205 ± 0.019. For `Fc1ccc(C(c2ccc(F)cc2)N2CCN(C/C=C/c3ccccc3)CC2)cc1` [Flunarizine dihydrochloride], the growth was determined as 0.0896 ± 0.0018. Under `CC(C(=O)O)c1cccc(C(=O)c2ccccc2)c1` (centres undefined) [Ketoprofen] stands 0.184 ± 0.018. The value for `C1N2CN3CN1CN(C2)C3` [Methenamine] was 0.204 ± 0.0098.

Molecule `Cc1c(N(C)CS(=O)(=O)O)c(=O)n(-c2ccccc2)n1C` [Dipyrone] showed a growth of 0.204 ± 0.003. The value for `Cc1onc(-c2ccccc2)c1-c1ccc(S(N)(=O)=O)cc1` [Valdecoxib] was 0.178 ± 0.015; that for `O=C(C1CCCCC1)N1CC(=O)N2CCc3ccccc3C2C1` (centres undefined) [Praziquantel] was 0.174 ± 0.0068; that for `Clc1ccc(Cn2c(CN3CCCC3)nc3ccccc32)cc1` [Clemizole hydrochloride] was 0.156 ± 0.027.

`O=C(O)c1ccccc1OP(=O)(O)O` [Fosfosal] displayed a growth of 0.21 ± 0.017. Consider `COc1ccc(C2CNC(=O)C2)cc1OC1CCCC1` (centres undefined) [Rolipram], for which the growth was 0.211 ± 0.0056.

As for `CCC1=C(C)CN(C(=O)NCCc2ccc(S(=O)(=O)NC(=O)N[C@H]3CC[C@H](C)CC3)cc2)C1=O` [Glimepiride], the growth came to 0.21 ± 0.012. `CC(=O)Nc1c(I)c(C(=O)N[C@H]2C(O)O[C@H](CO)[C@@H](O)[C@@H]2O)c(I)c(N(C)C(C)=O)c1I` (some centres undefined) [Metrizamide] gave a growth of 0.218 ± 0.025.
